Source: PubChem BioAssay (NCATS)
Results filed as inconclusive are left out. Calls of active or inactive are those of the source. Unless noted, calls come from the whole dose curve.

Columns and labels:
[1] = biological target: Tumor susceptibility gene 101 protein (Homo sapiens) (UniProt Q99816); test: qHTS Assay for Iinhibitors of HIV-1 Budding by Blocking the Interaction of PTAP/TSG101: Hit Validation (AID 651600; active = well fitted inhibition curve with a large enough effect; note: nearly all actives have a fitted effect of over 70% in size)
Chain of Tumor susceptibility gene 101 protein (Homo sapiens) (Q99816 whole entry, looked up): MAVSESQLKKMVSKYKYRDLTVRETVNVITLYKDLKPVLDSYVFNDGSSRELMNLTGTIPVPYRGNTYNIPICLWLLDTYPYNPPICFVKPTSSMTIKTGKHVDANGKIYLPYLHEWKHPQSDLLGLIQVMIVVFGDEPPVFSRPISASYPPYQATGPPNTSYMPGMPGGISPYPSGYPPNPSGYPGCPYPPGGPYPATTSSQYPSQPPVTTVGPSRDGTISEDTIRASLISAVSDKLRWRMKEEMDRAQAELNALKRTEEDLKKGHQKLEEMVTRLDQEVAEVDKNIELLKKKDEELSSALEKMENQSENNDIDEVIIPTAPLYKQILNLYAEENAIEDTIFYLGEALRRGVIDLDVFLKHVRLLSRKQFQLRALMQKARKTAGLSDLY
Text: Stages of the HIV-1 replication cycle, specifically virus assembly and release, provide underexploited targets for the development of novel antiviral inhibitors. The late stages of HIV-1 replication are mediated by the Gag precursor protein, Pr55Gag. Expression of Pr55Gag is both necessary and sufficient for the production of virus-like particles from Gag-expressing cells. The Gag protein hijacks key host proteins involved in endocytic machinery of the host cell to promote endosomal processing and viral budding. The budding process requires a direct interaction between a […] (PTAP) motif in the p6 domain of Gag and the cellular endosomal sorting protein known as Tsg101. In this way, the Gag PTAP motif promotes the host cells to recruit viral particles to the plasma membrane where the new viral particles are released, effectively turning the host cells into viral factories. A fluorescence anisotropy assay has been developed to quantitatively measure the PTAP-Tsg101 interaction which can be used to screen for inhibitors of this interaction. […]
Two uL of the Tsg101 binding domain in buffer (10 mM HEPES pH 7.5; 0.15 M NaCl, 0.01% Tween 20; 3 mM EDTA;0.1 mM TCEP) was dispensed into Greiner black MB 1536-well plates (final concentration 10 uM). […] Fluorescent polarization was determined using FITC excitation and polarized emission filters on a Perkin Elmer Viewlux. […]

[2] = qHTS assay for small molecule disruptors of the mitochondrial membrane potential - 1 hr assay (AID 651754); note: nearly all actives have a fitted effect of over 35% in size
Outline: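 Mitochondrial potential in living HepG2 cells after 1 hr compound treatment at 37C was read with Mito-MPS dye added for a further 30 min. Red aggregate and green monomer fluorescence were measured; loss of potential leaves dye as cytoplasmic monomers.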

[3] = qHTS assay for small molecule disruptors of the mitochondrial membrane potential - 5 hr assay (AID 651755); note: nearly all actives have a fitted effect of over 40% in size
Outline: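 Read-out: ratiometric Mito-MPS fluorescence, green monomer (ex 490/em 535) vs red mitochondrial aggregate (ex 540/em 590). HepG2 cells treated 5 hr at 37C before 30 min dye loading.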

For `CC[C@H](C)/C=C(C)/C=C/C1=CC2=CC(=O)[C@]3(C)OC(=O)[C@@H](C(C)=O)[C@@H]3C2=CO1`, the outcome [1] was “inactive”.
For `CN(C)Cc1ccccc1`, the outcome [2] was “inactive” and the outcome [3] was “inactive”.
With `O=C(O)CC(O)(CC(=O)O)C(=O)O` the outcome [2] was “inactive” and the outcome [3] was “inactive”.
